Only some compounds are listed: those with a hit (about 2.2% of all), similar ones and a draw of the others.
LDHA inh: inhibitors of human lactate dehydrogenase A. P00338. purified LDHA, NADH/diaphorase-resazurin fluorescence; stronger effect = lower value. activity change, % (values are at about 110 or 230 µM). hit rate 0.15% among 480,000. AID 1347041; in the data active means activity change below about -30%; inconclusive means mostly about -25% to -30%;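 further: plate controls were DMSO wells for no effect and wells without enzyme for full effect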
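Human LDH5 (2 nM) was incubated with 0.06 mM NADH and 0.2 mM pyruvate for 5 min at room temperature in Tris pH 7.4. Remaining NADH was coupled through diaphorase/resazurin, and resorufin fluorescence was read at 0 and 20 min.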
mIDH1 inhibitor: blocks human mutant IDH1 R132H enzyme. IDH1-R132H enzyme, NADPH consumption, diaphorase/resazurin fluorescence. AID 602179. hit rate 0.093% among 390,000. Potency, µM (highest dose often 76.6 µM), for the others: at the highest dose activity change, negative = inhibition, hits mostly inhibitors; further: potency means the concentration at half of the fitted maximal effect; on the % scale 0 is the no-effect control and ±100 the full control effect; nearly all actives have a fitted effect of over 65% in size
Target sequence (O75874 whole entry R132H, stated change not applied): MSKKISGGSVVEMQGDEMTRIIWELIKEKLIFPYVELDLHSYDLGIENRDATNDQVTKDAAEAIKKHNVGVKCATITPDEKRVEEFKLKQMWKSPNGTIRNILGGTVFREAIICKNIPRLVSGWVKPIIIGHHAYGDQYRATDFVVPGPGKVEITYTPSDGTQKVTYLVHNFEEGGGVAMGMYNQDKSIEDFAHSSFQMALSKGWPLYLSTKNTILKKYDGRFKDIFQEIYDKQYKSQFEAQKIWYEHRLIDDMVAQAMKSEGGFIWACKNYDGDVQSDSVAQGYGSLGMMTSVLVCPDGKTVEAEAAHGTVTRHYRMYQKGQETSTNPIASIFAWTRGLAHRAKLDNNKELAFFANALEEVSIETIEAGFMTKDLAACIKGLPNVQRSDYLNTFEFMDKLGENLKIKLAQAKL
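IDH1-R132H (0.5 ug/mL dispensed) in pH 7.5 Tris buffer was preincubated 30 min with compound, then given a substrate mix of 0.016 mM NADPH and 2 mM alpha-KG for 80 min at room temperature; remaining NADPH was read by diaphorase/resazurin fluorescence.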
ATXN2 expr inh: ATXN2 expression inhibition; AID 1745845; Potency, µM (doses to about 57 µM), without a hit: at the highest dose activity change, negative = inhibition, most hits filed as inhibitors; hit rate 0.72% among 360,000; HEK-293 ATXN2-luciferase reporter, luminescence, 24 h; further: potency means the concentration at half of the fitted maximal effect; on the % scale 0 is the no-effect control and ±100 the full control effect; nearly all actives have a fitted effect of over 55% in size
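ATXN2-luciferase reporter cells (luciferase flanked by upstream and downstream ATXN2 gene portions) were treated 24 h at 37 °C with compounds at up to 57 uM. SteadyGlo luminescence gave expression; GF-AFC fluorescence gave viability.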
HepG2 viability: HepG2 cytotoxicity, counter-screen for TGF-b inhibitors. HepG2 CAGA-GFP viability, ATP luminescence, 18 h. Potency, µM (top dose mostly 46.1 µM), without a hit: at the top dose activity change, negative = cytotoxicity, most hits filed as cytotoxic. hit rate 0.76% among 410,000; further: potency means the concentration at half of the fitted maximal effect
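CellTiter-Glo luminescence gave cytotoxicity after 18 hours at 37 degrees C. The cells were HepG2 CAGA-GFP in 1% FBS DMEM, stimulated with 500 pg/mL TGF-beta after compound addition. %Activity was normalised to no-cell wells (complete cell-killing) and DMSO (no toxicity), and curves were fitted and classified.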
ATXN viability: reduces viability in counter-screen for ATXN expression inhibitors | S2 cells (HEK-293 line with an ATXN2-luciferase reporter) viability, CellTiter-Fluor protease fluorescence, 24 h | Potency, µM (titrated, usually from 56.7 µM), hits mostly cytotoxic | hit rate 0.49% among 400,000; further: potency means the concentration at half of the fitted maximal effect; nearly all actives have a fitted effect of over 40% in size
TGFb inhibitor: blocks TGF-b signaling. HepG2 CAGA-GFP TGF-b/SMAD3 reporter, GFP fluorescence, 18 h; TGF-beta stimulated, 500 pg/mL final. Potency, µM (titrated, usually from 46.1 µM), without a hit: at the top dose activity, negative = inhibition, usual class: inhibitors. hit rate 1.2% among 410,000. AID 588855; further: potency means the concentration at half of the fitted maximal effect; on the % scale 0 is the no-effect control and ±100 the full control effect; nearly all actives have a fitted effect of over 65% in size
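Using HEPG2 CAGA-GFP reporter cells at 1000 cells/well, we pinned test compounds, stimulated with recombinant TGF-beta (500 pg/mL final) and measured total well GFP after 18 h.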
* = called active by the depositor; i = inactive; ? = inconclusive; · = not tested or not shown; ! = not confirmed by another sample; [ ] = dose if it differs, or a comment. Unless noted, the call rests on the fitted dose curve; in most records, active means well fitted curve in the direction sought with a large enough effect; inconclusive means small, poorly fitted or top-dose-only effect, or another doubt; inactive means no such curve, though single readings can be large; an effect the other way counts as inactive or inconclusive.

SMILES	LDHA inh	mIDH1 inhibitor	ATXN2 expr inh	HepG2 viability	ATXN viability	TGFb inhibitor
Cc1ccc(CNC(=O)c2ccc(CSCc3ccc(C)cc3)o2)cc1	18	-15%	·	-20%	·	?
Cn1nnnc1Sc1ncnc2scc(-c3ccc(Br)cc3)c12	-14	·	16µM*	16µM*	13µM*	?
CC(=O)/C=C/c1ccc2c(c1)S(=O)(=O)N(C1CCCC1)[C@H]2CC(C)=O	·	·	·	10µM*	·	7.1µM*
OC(COCC(F)(F)C(F)(F)C(F)(F)C(F)F)Cn1c2ccccc2c2ccccc21 (centres undefined)	-6	9%	?	18µM*	?	?
COc1ccc(OC)c(/C=N/NC2=NS(=O)(=O)c3ccccc32)c1	-5	4%	·	-8%	?	4%
CC(C)CC(=O)[C@@H](O)Cc1ccc(O)cc1	-8	·	-6%	·	?	·
COC(=O)c1cc(=O)n(Cc2ccco2)c(=Nc2ccc(F)c(Cl)c2)s1	0	-4%	28µM*	-98%	·	13µM*
CC[C@H](C)[C@@H](CO)NC(=O)[C@H]1O[C@@H](n2ccc(=O)[nH]c2=O)[C@H](O)[C@@H]1O	-4	·	-1%	-28%	i	-2%
S=c1nc[nH]c2nc[nH]c12	-7	15%	?	1.4µM*!	?	3%
CC(C)(C)c1ccc(C(=O)NC2(C(F)(F)F)NC(=O)N(CCc3ccccc3)C2=O)cc1 (centres undefined)	0	-11%	?	20µM*	?	10µM*
Cc1cccc(CCCCCCCCCCCC(=O)O)c1	-5	·	·	·	·	·
Cc1[nH]nc2c1C(c1ccco1)C(C#N)=C(N)O2 (centres undefined)	3	-8%	8%	-9%	i	-10%
COc1ccccc1-c1sc2ccccc2c1-c1ccc(OCCN2CCCCC2)cc1	-2	25%	-7%	11µM*	·	?
COc1cccc(NC(=O)c2nc(S(C)(=O)=O)ncc2Cl)c1	2	0%	?	-96%	?	16µM*
CNC(=O)C1(C(F)(F)F)C/C(=C/CCO)CCCO1 (centres undefined)	·	·	·	5%	·	-4%
C[C@@H]1CCC(=O)N(CC[C@H](Sc2ccccc2)c2ccccc2)CC1	2	4%	-7%	-2%	?	18µM*!
CCN1CCN(c2ccc3cc(S(=O)(=O)N4CCOCC4)ccc3n2)CC1	20	·	·	·	·	·
CCCCCCn1c(CN2CCN(Cc3ccccc3)CC2)nc2c1c(=O)n(C)c(=O)n2C	-2	3%	-26%	-1%	?	-1%
COCCn1c(/C=C/c2ccccc2)nc2ccccc21	2	22%	75%	-42%	i	-12%
C=CCNCCOCCOc1ccccc1-c1ccccc1	-30*	5%	·	-85%	i	-25%
Cc1ccc(S(=O)(=O)N2C[C@@H](C)[C@]3(C2)[C@H](O)[C@H](OC(=O)NCc2ccco2)C[C@H]2C(=O)N(c4ccccc4)C(=O)[C@H]23)cc1	-2	6%	10%	6%	i	13%
Nc1cccc(Nc2nc(OC(C(F)(F)F)C(F)(F)F)nc(OC(C(F)(F)F)C(F)(F)F)n2)c1	-1	10%	-25%	11µM*	i	?
COc1ccc(CC(N)c2csc(NC(=O)NCCc3ccccc3)n2)cc1 (centres undefined)	-10	·	?	-75%	?	?
CC(=O)C(=Cc1ccc(Cl)cc1)C(=O)c1ccccc1	-4	·	?	-64%	28µM*	?
CC1(C)CC(=O)c2c(C(F)(F)F)nn(-c3ccc(C(N)=O)c(NC4CCC(OC(=O)CN)CC4)c3)c2C1 (centres undefined)	·	·	0.22µM*	·	·	·
SMILES	LDHA inh	mIDH1 inhibitor	ATXN2 expr inh	HepG2 viability	ATXN viability	TGFb inhibitor
COc1ccc(N2CC(O)=C(c3nc(C)cs3)C2=N)cc1	-1	-1%	11%	-6%	i	13%
COc1ccc(CCNC(=O)CN2C(=O)COc3ccc(S(=O)(=O)N4CCCC4)cc32)c(OC)c1	-4	-6%	10%	0%	i	1%
O=C(Nc1ccccc1SC(F)F)C1CCCCC1	2	·	·	·	·	·
Fc1ccccc1Nc1nc2ccccc2o1	-6	0%	17%	7.1µM*	i	-5%
COC(=O)c1ccccc1COc1cccn2c(N(C)Cc3cccs3)c(C)nc12	9	·	18µM*	-41%	i	?
CCCCCCCCCCCC[n+]1ccc(/C=C/c2c[nH]c3ccccc23)c2ccccc21	·	·	·	-58%	·	?
O=C(NCCN1CCOCC1)c1ccc(Cl)c(Cl)c1	-6	2%	-13%	8%	i	0%
O=C(OCCC12CC3CC(CC(C3)C1)C2)c1ccc(NCc2cc(O)ccc2O)cc1	21	9%	?	-90%	·	?
Cc1ccc(-n2nc(C)c(/C=N/n3c(C)n[nH]c3=S)c2Cl)cc1	-3	2%	-9%	-1%	?	-1%
N#Cc1nc(COc2ccccc2)oc1NCCc1ccccc1	1	·	·	·	·	·
Cc1ccc(F)c([C@H]2C3C=CCC(c4ccccc4)C3C(=O)N2Cc2ccccc2)c1 (some centres undefined)	1	-2%[38.3 µM]	-21%	-48%	?	18µM*
CC(C)N1CCN(CCCc2ccccc2)CC1CCO (centres undefined)	-16	-5%	4%	-37%	i	1%
COCCn1c(SCC(=O)c2c(N)n(C)c(=O)n(C)c2=O)nc2ccccc21	-1	8%	-25%	-14%	i	-1%
C=CCn1c(SCC(=O)N(C(C)CC)C2CCS(=O)(=O)C2)nc2ccccc2c1=O (centres undefined)	-4	3%	13%	7.1µM*	i	-2%
CCn1nc(C)c(CNC(=O)Nc2ccc(OC)c(OC)c2)c1C	4	·	·	·	·	·
Cc1ccc(-n2[nH]c(C)c(C=Nc3ccc(C)cn3)c2=O)cc1	-7	-6%	3%	4µM*	i	-19%
C=C1CCN(C(CC(C)C)C(=O)NCCCc2ccccc2)S(=O)(=O)c2ccccc21 (centres undefined)	·	·	·	-33%	·	11µM*
COc1cc2c(NC3CCN(C)CC3)nc(N3CCCN(C)CC3)nc2cc1OCC1CCCCN1 (centres undefined)	7	·	·	-11%	·	11µM*
CC(=O)N(c1cccc(C)c1)c1nc(COc2ccccc2C(N)=O)cs1	-13	·	·	·	·	·
